Results as given in PMC4336329 (PLoS ONE, 2015).
Screen size: about 310,000 compounds; about 14,000 (4.5%) showed an effect of 50% or more. Effects have a minus sign here. This excerpt belongs to a sample that is enriched for strong results.

Target: human ether-à-go-go-related gene (hERG) potassium channel (human, UniProt Q12809)
Test: primary screen, population patch clamp on CHO cells stably expressing hERG; higher = less effect of the substance
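Further: peak tail current of the secondary pulse compared with the same well before compound.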

Sequence of human ether-à-go-go-related gene (hERG) potassium channel (Q12809 whole entry, looked up): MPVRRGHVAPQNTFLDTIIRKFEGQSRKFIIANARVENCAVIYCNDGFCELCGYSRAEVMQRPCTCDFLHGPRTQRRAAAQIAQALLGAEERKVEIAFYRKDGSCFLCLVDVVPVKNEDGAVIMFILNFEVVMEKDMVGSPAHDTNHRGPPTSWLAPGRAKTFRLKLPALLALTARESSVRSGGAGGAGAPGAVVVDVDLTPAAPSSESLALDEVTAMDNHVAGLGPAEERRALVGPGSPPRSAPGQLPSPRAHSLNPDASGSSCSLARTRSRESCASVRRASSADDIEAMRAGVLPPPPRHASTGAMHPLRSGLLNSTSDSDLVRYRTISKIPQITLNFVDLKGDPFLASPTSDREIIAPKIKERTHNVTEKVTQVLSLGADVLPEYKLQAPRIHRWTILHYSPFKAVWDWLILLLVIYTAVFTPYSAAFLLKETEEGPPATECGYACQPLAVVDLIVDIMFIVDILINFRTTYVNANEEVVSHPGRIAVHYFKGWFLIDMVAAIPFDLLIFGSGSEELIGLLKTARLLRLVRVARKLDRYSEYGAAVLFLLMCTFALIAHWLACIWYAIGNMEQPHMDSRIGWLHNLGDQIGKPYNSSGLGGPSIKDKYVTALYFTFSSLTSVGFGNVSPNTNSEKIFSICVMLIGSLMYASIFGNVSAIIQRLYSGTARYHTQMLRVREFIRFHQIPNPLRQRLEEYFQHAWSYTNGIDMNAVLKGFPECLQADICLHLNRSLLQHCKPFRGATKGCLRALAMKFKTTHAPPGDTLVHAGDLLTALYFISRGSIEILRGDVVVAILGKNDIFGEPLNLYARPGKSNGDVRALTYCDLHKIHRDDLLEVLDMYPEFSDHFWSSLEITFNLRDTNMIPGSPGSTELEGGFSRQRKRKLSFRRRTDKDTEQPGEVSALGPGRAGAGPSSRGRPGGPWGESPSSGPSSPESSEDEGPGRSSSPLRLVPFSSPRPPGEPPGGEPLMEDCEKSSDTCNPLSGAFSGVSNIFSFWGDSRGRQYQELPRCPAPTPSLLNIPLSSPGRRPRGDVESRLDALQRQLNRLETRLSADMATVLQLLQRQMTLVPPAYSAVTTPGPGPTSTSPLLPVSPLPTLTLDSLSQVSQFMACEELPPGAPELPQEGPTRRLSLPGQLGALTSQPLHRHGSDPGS

Row | SMILES | hERG current change (%, negative = inhibition) at 10uM [%]
1 | COc1ccc(-n2c(C)c([N+](=O)[O-])c3ccc(O)c(CN(C)C)c32)cc1 | -57.6
2 | O=C(CSc1nnc(-c2ccncc2)n1Cc1ccco1)N1c2ccccc2Sc2ccc(Cl)cc21 | -2.92
3 | CC1CCc2cc(F)cc3c(O)c(C(=O)NCCN(C)C)c(=O)n1c23.Cl (centres unmarked) | -1
4 | CC(=O)NCCc1ccc(S(=O)(=O)Nc2ccc3c(c2)OCCO3)cc1 | 12.3
5 | CCOc1ccc(N(CC(=O)Nc2ccccc2C(=O)N2CCOCC2)S(=O)(=O)c2ccc(F)cc2)cc1 | -30.5
6 | CCN1CCCC1CNC(=O)C1CCN(Cc2nc(-c3cccc(Br)c3)oc2C)CC1 (centres unmarked) | -9.4
7 | COc1ccc(C2C(C#N)=C(/N=C/N3CCOCC3)OC3=C2C(=O)CC(C)(C)C3)cc1OC (centres unmarked) | -13.5
8 | Cc1cccc(NC(=S)NC2CC3CCCC(C2)N3Cc2cccs2)c1C (centres unmarked) | -37.9
9 | O=C1CC(N2CCN(c3nc4ccccc4s3)CC2)C(=O)N1c1ccc(F)cc1 (centres unmarked) | -53.5
10 | COc1ccc(-n2nnc3c(SCC(=O)Nc4ccccc4F)ncnc32)cc1 | 18.9
11 | Cc1nc2ccccn2c1CN(C)C(=O)C1CCC(=O)N(Cc2cccc(F)c2)C1 (centres unmarked) | -80.2
12 | CCOP(=O)(OCC)C(O)c1ccc(OC)c(OC)c1 (centres unmarked) | 15.6
13 | Clc1ccc(CN2CCN(c3ncccn3)CC2)cc1 | -4.03
14 | O=C(c1ccc(-c2ccccc2)c(F)c1)C1CCCN(C(=O)c2cncs2)C1 (centres unmarked) | -18.4
15 | COc1ccc(NC(=O)CS(=O)CC(=O)Nc2ccc(-n3cnnn3)c(C)c2)cc1 (centres unmarked) | 12.4
16 | O=C(CN1CCOCC1)Nc1ccc2c(c1)OCO2 | 17.3
17 | COc1ccc(N(C2CSC2)S(=O)(=O)c2ccccc2)cc1 | 8.52
18 | Oc1ccc(-c2csc(-c3c[nH]c4ccccc34)n2)c(O)c1 | 5.01
19 | CCCCn1c(SCC(=O)N2CCOCC2)nc2ccccc2c1=O | -68.4
20 | N#Cc1ccc(C(=O)N2CCN(S(=O)(=O)c3ccc(Br)s3)CC2)cc1 | -63.5
21 | OCC[C@H]1C[C@H](O)[C@@H](O)[C@]2(OCc3ccccc32)O1 | 11.9
22 | CC1CCN(S(=O)(=O)c2ccc3c(c2)N(CC(=O)NCCN2C(C)CCCC2C)C(=O)CS3)CC1 (centres unmarked) | -52.7
23 | Cc1ccc(S(=O)(=O)N(C(=N)N)c2nc(N(C)C)nc(N(C)C)n2)cc1 | 4.96

Row | SMILES | hERG current change (%, negative = inhibition) at 10uM [%]
24 | O=C(NCCc1ccc(Cl)cc1)c1cccs1 | -3.58
25 | O=C(c1cc(=O)c2ccccc2o1)N1CCN(c2cccc(Cl)c2)CC1 | -56.4
26 | Cc1sc2ncnc(OCC(=O)N3CCN(S(=O)(=O)c4ccccc4)CC3)c2c1C | -2.31
27 | O=C(O)Cc1ccc(NS(=O)(=O)c2ccccc2Cl)cc1 | 24.4
28 | COc1ccccc1C(=O)Nc1cc2c(cc1C(=O)O)OCCCO2 | -2.13
29 | COc1ccc(-c2[nH]ncc2CN(C)Cc2cnccn2)c(OC)c1 | 14
30 | O=C(c1ccccc1)N1CCN(c2ncnc3c(-c4ccccc4)nsc23)CC1 | 6.38
31 | CSc1ccc(CNC2CN3CCC2CC3)cc1.Cl (centres unmarked) | -10.7
32 | COc1ccc(OC)c(NC(=O)Nc2nnc(N3CCC(C)CC3)s2)c1 | 5.07
33 | Cc1nc2ccccc2nc1CSc1nncs1 | 5.39
34 | CN(C)C=O.O=C(NCCc1ccccc1)c1oc2ccccc2c1COc1ccccc1 | 12.4
35 | Cc1ccc(S(=O)(=O)N2CCCCC2)cc1NC(=O)CSc1ccc2c(c1)OCCO2 | -9.32
36 | COc1cccc(CNCCc2ccc(F)cc2)c1.O=C(O)C(=O)O | -9.82
37 | C/C(=N\NC(=O)c1ccc([N+](=O)[O-])cc1)c1cccc([N+](=O)[O-])c1 | 5.82
38 | O=C(CCc1nnc2ccc(NCc3ccco3)nn12)N1CCN(c2ccccc2F)CC1 | -20.5
39 | COc1ccccc1N1CCN(C(=O)c2nn(C)c3c2CS(=O)(=O)c2ccccc2-3)CC1 | 2.07
40 | NC(CO)(CO)CO.O=C(c1ccccc1)c1ccc2n1CCC2C(=O)O (centres unmarked) | -3.5
41 | Cc1cc(C)c2c(n1)nn1c(C)c(CCC(=O)NCc3ccco3)c(C)nc21 | -12.1
42 | Cc1ccc(C)c(NS(=O)(=O)c2cc(C(=O)NCc3ccco3)ccc2C)c1 | -52.3
43 | O=C(Nc1ccc(/C=C/c2nc3ccccc3o2)cc1)c1cccc(C(F)(F)F)c1 | 0.151
44 | O=C(Cc1ccccc1)NC(=S)Nc1ccc(OC(F)F)cc1 | -2.31
45 | Cc1ccc[n+](CC(=O)c2ccccc2)c1.[Br-] | 13.7
46 | CCOc1cccc(=O)c2c(C)n(-c3ccc(C(=O)O)cc3)c(C)c12 | 32

Row | SMILES | hERG current change (%, negative = inhibition) at 10uM [%]
47 | COC(=O)c1[nH]c2ccccc2c1NC(=O)CN1CCN(C/C=C/c2ccccc2)CC1 | -76.4
48 | Cc1c(CCOC(=O)c2cc([N+](=O)[O-])cc([N+](=O)[O-])c2)sc[n+]1CCCCS(=O)(=O)[O-] | 23.4
49 | CN1CCN(Cc2c(C(=O)N/N=C/c3cccc(Br)c3)nnn2-c2nonc2N)CC1 | -74.8
50 | CCN(CC(=O)NCc1ccc(Cl)cc1)C(=O)c1ccc(S(=O)(=O)N(C)C)cc1 | -33.2
51 | CNC(=O)C(C)c1ncc(C(F)(F)F)cc1Cl (centres unmarked) | 17.6
52 | CCOC(=O)c1c(C)oc2ccc(O)c(CN3CCCCC3)c12 | -37.4
53 | CSc1ccc(CCNC(=O)C2CCCN(c3ncnc4c3nc3n4CCCCC3)C2)cc1 (centres unmarked) | -61.8
54 | Cc1cccc(NC(=O)c2cc([N+](=O)[O-])ccc2NCC2CCCO2)n1 (centres unmarked) | -80.9
55 | COc1ccc(OC)c(N(CC(=O)N2CCC(C)CC2)S(=O)(=O)c2ccccc2)c1 | -22.2
56 | O=C(CCCCCn1c(=O)[nH]c2ccccc2c1=O)NCCCN1CCN(c2ccccc2F)CC1 | -79.2
57 | Cc1oc(-c2cccc(C(F)(F)F)c2)nc1CN1CCOCC1 | -3.32
58 | CC(=O)N(CN1C(=O)CCC1=O)c1cccc(Cl)c1 | -17
59 | CN(C)CCC(Oc1ccccc1OCc1ccccc1)c1ccccc1.O=C(O)C(=O)O (centres unmarked) | -68.6
60 | CC(C)(C)c1ccc(OCCCN2CCCC2)cc1 | -56.4
61 | COc1ccccc1CCNC(=O)c1c(C)nn(CC(C)C)c1Cl | -4.9
62 | COc1cc2c(cc1OC)C(c1cccc(C)c1)CC(=O)N2 (centres unmarked) | -10.5
63 | c1ccc(CN2CCC(N3CCN(Cc4ccc5c(c4)OCO5)CC3)CC2)cc1 | -39.8
64 | O=C(CCC1CCN(C(=O)c2cncs2)CC1)Nc1ccccc1 | -4.83
65 | N#C/C(=C/c1ccccc1[N+](=O)[O-])c1nc(C2CC2)cs1 | -12.3
66 | Cc1cccc(C)c1C(=NCCN(C)C)c1ccccc1.Cl | -41.3
67 | O=C(COC(=O)c1ccccc1NC(=O)c1ccco1)NC1CCS(=O)(=O)C1 (centres unmarked) | -2.03
68 | CCn1cc(C(=O)O)c(=O)c2cc(Br)ccc21 | -46.7
69 | Cn1c(O)c(N=Nc2nc(-c3ccccc3)cs2)c2ccccc21 | -6.78

Row | SMILES | hERG current change (%, negative = inhibition) at 10uM [%]
70 | Cc1ccc(NC(=O)CN2c3cccc4cccc(c34)S2(=O)=O)cc1S(=O)(=O)N1CCOCC1 | 0.358
71 | CCOC(=O)C1(CC2CC2)CCN(Cc2cn(C)c3ccccc23)CC1 | -31
72 | CC1(c2ccccc2)NC(=O)N(CC(=O)N2CCN(S(=O)(=O)c3cccc([N+](=O)[O-])c3)CC2)C1=O (centres unmarked) | 5.57
73 | Cl.OC(c1cc(C(F)(F)F)nc2c(C(F)(F)F)cccc12)C1CCCCN1 (centres unmarked) | -12.4
74 | COc1ccc(Nc2nc(-c3ccccc3)nc3ccccc23)c(OC)c1 | -1.67
75 | Cc1ccc2oc(=O)c3cnn(CC(=O)NCCc4ccsc4)c3c2c1 | -12.2
76 | O=C(N/N=C/c1ccc(O)cc1)/C(=C/c1ccc([N+](=O)[O-])cc1)NC(=O)c1ccccc1 | 8.54
77 | Cc1ccc(C(OCC(O)CN2CCCCC2CO)c2ccccc2)cc1 (centres unmarked) | -62.8
78 | COc1ccc(C)cc1NC(=O)CCCN1C(=O)C(c2ccccc2)Oc2cccnc21 (centres unmarked) | 2.21
79 | COCCCNC(=O)Cc1c(C)c2c(cc(C)c3c(C(C)(C)C)coc32)oc1=O | -32.3
80 | CC(=O)Nc1cc(C(=O)NCCN2CCN(Cc3ccccc3)CC2)ccc1Sc1ccc(C)cc1 | -63.6
81 | CCOc1ccc(NC(C(=O)Nc2cccc(C(C)=O)c2)c2ccccc2)cc1 (centres unmarked) | -49.7
82 | CC(=O)c1ccc(NC(=O)CSc2nnc3ccc(-c4ccccn4)nn23)cc1 | -10.5
83 | Cc1cc(C)cc(NC(=O)N2CCN(C/C=C/c3ccccc3)CC2)c1 | -69
84 | CCN(CC)C(=O)C1CCC(CNS(=O)(=O)c2cccc3cccnc23)CC1 (centres unmarked) | 4.52
85 | N#C/C(=C\C=C\c1ccccc1)c1nc(-c2ccc3c(c2)OCO3)cs1 | -3.96
86 | Cc1ccccc1S(=O)(=O)NCc1cccnc1 | 5.17
87 | CCOC(=O)c1c(CN2CCN(CCO)CC2)n(C)c2cc(Br)c(OC)cc12 | -11.3
88 | O=C(Cn1cc(SCc2ccc(F)cc2)c2ccccc21)N1CCOCC1 | -29.9
89 | CCOc1cc(C=O)cc(Br)c1OCC(=O)NCCc1ccccc1 | -81.7
